# According to article PMC11062922 (Nature Chemical Biology, 2023):
# Like-named read-outs stand apart in the source and are kept apart here.
# Legend:
# ABL2 = system: ABL2; design: species or system human, MV4-11 + K-562 + COLO205 + SK-N-BE2 + OVCAR-8; conditions: read-out: apparent Kd; compound concentrations: 100 nM and 1000 nM (sheet 'Samples'), CATDS: 7.86907844661483E-2; n = 1
# FYN = system: FYN; design: species or system human, MV4-11 + K-562 + COLO205 + SK-N-BE2 + OVCAR-8; conditions: read-out: apparent Kd, compound concentrations: 100 nM and 1000 nM (sheet 'Samples'), n = 1
# GAK = system: GAK; design: species or system human, MV4-11 + K-562 + COLO205 + SK-N-BE2 + OVCAR-8; conditions: read-out: apparent Kd, compound concentrations: 100 nM and 1000 nM (sheet 'Samples'), n = 1
# LCK = system: LCK; design: species or system human, MV4-11 + K-562 + COLO205 + SK-N-BE2 + OVCAR-8; conditions: read-out: apparent Kd, compound concentrations: 100 nM and 1000 nM (sheet 'Samples'), n = 1
# RIPK3 = system: RIPK3; design: species or system human, MV4-11 + K-562 + COLO205 + SK-N-BE2 + OVCAR-8; conditions: read-out: apparent Kd, compound concentrations: 100 nM and 1000 nM (sheet 'Samples'), n = 1
# TNK1 = system: TNK1; design: species or system human, MV4-11 + K-562 + COLO205 + SK-N-BE2 + OVCAR-8; conditions: read-out: apparent Kd; compound concentrations: 100 nM and 1000 nM (sheet 'Samples'), CATDS: 7.10025614221442E-2; n = 1
# YES1 = system: YES1; design: species or system human, MV4-11 + K-562 + COLO205 + SK-N-BE2 + OVCAR-8; conditions: read-out: apparent Kd, compound concentrations: 100 nM and 1000 nM (sheet 'Samples'), n = 1
# ABL1 = system: ABL1; design: species or system human, MV4-11 + K-562 + COLO205 + SK-N-BE2 + OVCAR-8; conditions: read-out: apparent Kd, compound concentrations: 100 nM and 1000 nM (sheet 'Samples'), n = 1
# HCK = system: HCK; design: species or system human, MV4-11 + K-562 + COLO205 + SK-N-BE2 + OVCAR-8; conditions: read-out: apparent Kd, n = 1
# PTK6 = system: PTK6; design: species or system human, MV4-11 + K-562 + COLO205 + SK-N-BE2 + OVCAR-8; conditions: read-out: apparent Kd; compound concentrations: 100 nM and 1000 nM (sheet 'Samples'), CATDS: 6.5275116077435802E-2; n = 1
# RIPK2 = system: RIPK2; design: species or system human, MV4-11 + K-562 + COLO205 + SK-N-BE2 + OVCAR-8; conditions: read-out: apparent Kd, n = 1
# ACOX1 = system: ACOX1; design: species or system human, MV4-11 + K-562 + COLO205 + SK-N-BE2 + OVCAR-8; conditions: read-out: apparent Kd, n = 1
# CSNK2A2 = system: CSNK2A2; design: species or system human, MV4-11 + K-562 + COLO205 + SK-N-BE2 + OVCAR-8; conditions: read-out: apparent Kd, n = 1
# CLK1 = system: CLK1; design: species or system human, MV4-11 + K-562 + COLO205 + SK-N-BE2 + OVCAR-8; conditions: read-out: apparent Kd; compound concentrations:100 nM and 1000 nM (sheet 'Samples'); n = 1
# Q6ZSR9 = Q6ZSR9 (human, UniProt Q6ZSR9); design: species or system MV4-11 + K-562 + COLO205 + SK-N-BE2 + OVCAR-8; conditions: read-out: apparent Kd; compound concentrations: 100 nM and 1000 nM (sheet 'Samples'), CATDS: 3.9115403920336002E-2; n = 1
# [1] = compound concentrations:100 nM and 1000 nM (sheet 'Samples')
# Sequence of Q6ZSR9 (Q6ZSR9 whole entry, looked up): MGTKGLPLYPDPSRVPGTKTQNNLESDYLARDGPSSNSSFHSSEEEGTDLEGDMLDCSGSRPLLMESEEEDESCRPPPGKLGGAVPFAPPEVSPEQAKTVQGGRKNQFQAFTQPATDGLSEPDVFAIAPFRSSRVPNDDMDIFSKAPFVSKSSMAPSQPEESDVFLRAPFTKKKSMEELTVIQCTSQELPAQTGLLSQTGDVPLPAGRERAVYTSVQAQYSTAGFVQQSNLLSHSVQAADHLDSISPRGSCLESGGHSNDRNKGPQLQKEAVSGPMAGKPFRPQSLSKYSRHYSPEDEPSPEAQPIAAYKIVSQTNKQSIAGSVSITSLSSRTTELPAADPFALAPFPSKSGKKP
compound,measurement,setting,value
CC(=O)N1CCN(c2ccc(Nc3nccc(-c4sc(C(C)C)nc4-c4cccc(NS(=O)(=O)c5cccc(Cl)c5)c4)n3)cn2)CC1 [GSK1660437A],potency estimated from few doses,ABL2,351 nM
same,potency estimated from few doses,FYN; CATDS: 4.41921751489057E-2,1120 nM
same,potency estimated from few doses,GAK; CATDS: 7.8355019854230004E-2,353 nM
same,potency estimated from few doses,LCK; CATDS: 4.6764709487854099E-2,973 nM
same,potency estimated from few doses,RIPK3; CATDS: 3.6291204942441098E-2,2010 nM
same,potency estimated from few doses,TNK1,418 nM
same,potency estimated from few doses,YES1; CATDS: 4.9089753875203201E-2,868 nM
CN1CCN(Cc2ccc(-c3ccc4c(Nc5ccc(Oc6ccccn6)cc5)ccnc4c3)o2)CC1 [GW567140X],potency estimated from few doses,ABL1; CATDS: 9.3195013096343204E-2,147 nM
same,potency estimated from few doses,FYN; CATDS: 4.4615082678796297E-2,675 nM
same,potency estimated from few doses,GAK; CATDS: 3.56871929379163E-2,1320 nM
same,potency estimated from few doses,"HCK; compound concentrations: 100 nM and 1000 nM (sheet 'Samples'), CATDS: 0.15093661180131901",68.5 nM
same,potency estimated from few doses,LCK; CATDS: 4.8128660017474401E-2,557 nM
same,potency estimated from few doses,PTK6,284 nM
same,potency estimated from few doses,"RIPK2; compound concentrations: 100 nM and 1000 nM (sheet 'Samples'), CATDS: 0.141504972954966",75.4 nM
same,potency estimated from few doses,RIPK3; CATDS: 4.8755783013644902E-2,540 nM
same,potency estimated from few doses,YES1; CATDS: 6.0479326827192301E-2,332 nM
Nc1ncc(-c2cn[nH]c2)c2scc(-c3ccc4c(c3)CCN4C(=O)Cc3ccccc3)c12 [GSK2593067A],potency estimated from few doses,ABL1; CATDS: 6.1234065339549101E-2,1560 nM
same,potency estimated from few doses,LCK; CATDS: 7.5344179504310702E-2,841 nM
same,potency estimated from few doses,"RIPK2; compound concentrations: 100 nM and 1000 nM (sheet 'Samples'), CATDS: 7.5110526663463406E-2",848 nM
Cn1cc(C2=C(c3cn(CCCN/C(N)=N/[N+](=O)[O-])c4ccccc34)C(=O)NC2=O)c2ccccc21 [RO0318161-000],potency estimated from few doses,"ACOX1; compound concentrations: 100 nM and 1000 nM (sheet 'Samples'), CATDS: 0.32839321732103",1100 nM
Cn1cc(C2=C(c3cccc([N+](=O)[O-])c3)C(=O)NC2=O)c2ccccc21 [RO0317474-000],potency estimated from few doses,"ACOX1; compound concentrations: 100 nM and 1000 nM (sheet 'Samples'), CATDS: 0.177541909552099",937 nM
CC(=O)Nc1ccc2c(C3=C(c4cn(C)c5ccccc45)C(=O)NC3=O)cn(C)c2c1 [RO0317596-000],potency estimated from few doses,"ACOX1; compound concentrations: 100 nM and 1000 nM (sheet 'Samples'), CATDS: 0.20475693554228799",453 nM
CCS(=O)(=O)c1ccc(OC)c(Nc2ncc(-c3cccc(F)c3)o2)c1 [GW621970X_KCGS],potency estimated from few doses,CSNK2A2; [1],2010 nM
COc1cc2ncn(-c3cc(OCc4sccc4Cl)c(C(N)=O)s3)c2cc1OC [GSK448459A],potency estimated from few doses,ACOX1; [1],1270 nM
COc1cc(F)c(F)c(F)c1C(=O)c1cnc(NC2CCN(S(C)(=O)=O)CC2)nc1N [RO4600703-000],potency estimated from few doses,ACOX1; [1],1010 nM
same,potency estimated from few doses,CLK1,729 nM
Cc1[nH]nc2c1N=C(c1ccccc1Cl)c1cc([N+](=O)[O-])ccc1N2 [RO0274406-000],potency estimated from few doses,"ACOX1; compound concentrations: 100 nM and 1000 nM (sheet 'Samples'), CATDS: 6.8791722684654694E-2",1400 nM
NC(=O)c1cccnc1COc1cc(-c2ccc(N3CCOCC3)nc2)cc2ncccc12 [BI01125081],potency estimated from few doses,HCK; [1],1350 nM
COc1ccc(C2=C(c3cn(C)c4ccccc34)C(=O)NC2=O)cc1OC [RO3206363-000],potency estimated from few doses,"ACOX1; compound concentrations: 100 nM and 1000 nM (sheet 'Samples'), CATDS: 3.3243349000795501E-2",1570 nM
same,potency estimated from few doses,"CSNK2A2; compound concentrations: 100 nM and 1000 nM (sheet 'Samples'), CATDS: 3.3167701686651403E-2",1580 nM
same,potency estimated from few doses,"HCK; compound concentrations: 100 nM and 1000 nM (sheet 'Samples'), CATDS: 3.6036002051639801E-2",1170 nM
same,potency estimated from few doses,Q6ZSR9,898 nM
Clc1ccc(-c2nn3ncccc3c2-c2ccnc(Nc3ccccc3)n2)cc1 [GW829055X],potency estimated from few doses,"HCK; compound concentrations: 100 nM and 1000 nM (sheet 'Samples'), CATDS: 3.5992477058575501E-2",1500 nM
O=C1Nc2ccc(F)cc2/C1=C/c1ccc[nH]1 [RO0272148-000],potency estimated from few doses,"ACOX1; compound concentrations: 100 nM and 1000 nM (sheet 'Samples'), CATDS: 0.35170736518262402",1160 nM
COc1ccc(C2=C(Nc3cccc(O)c3)C(=O)NC2=O)cc1 [SB-390766],potency estimated from few doses,ACOX1; [1],861 nM
Cc1ccc(C(=O)NC2CC2)cc1-c1ccc2[nH]ncc2c1 [GW820759X],potency estimated from few doses,"ACOX1; compound concentrations: 100 nM and 1000 nM (sheet 'Samples'), CATDS: 0.303559006930335",1410 nM
COc1ccc(C2=NC(c3ccc(Cl)cc3F)C(C(=O)Nc3ccc4[nH]ncc4c3)=C(C)N2)cn1.O=C(O)C(F)(F)F (stereo not shown) [GSK534913A],potency estimated from few doses,ACOX1; [1],1050 nM
NC(=O)c1sc(-n2cnc3ccc(C(F)(F)F)cc32)cc1OCc1ccccc1Br [GW853606X],potency estimated from few doses,ACOX1; [1],2200 nM
CCCN1CCC(Oc2cc(Nc3nc(Nc4cccc(F)c4C(N)=O)c4cc[nH]c4n3)c(OC)cc2Cl)CC1 [GSK1713088A],potency estimated from few doses,"ACOX1; compound concentrations: 100 nM and 1000 nM (sheet 'Samples'), CATDS: 0.172971631917821",2220 nM
COc1cccc(C2=C(c3cn(C)c4c(C)cccc34)C(=O)NC2=O)c1 [RO3301012-000],potency estimated from few doses,"ACOX1; compound concentrations: 100 nM and 1000 nM (sheet 'Samples'), CATDS: 0.48882093351054501",97.9 nM
same,potency estimated from few doses,"RIPK2; compound concentrations: 100 nM and 1000 nM (sheet 'Samples'), CATDS: 0.14252909212912099",770 nM
Cc1ccc(NC(=O)c2ccc(Cl)cc2)cc1-c1ccc(C(=O)Nc2ccncc2)cc1 [GSK1398467A],potency estimated from few doses,"ACOX1; compound concentrations: 100 nM and 1000 nM (sheet 'Samples'), CATDS: 0.25978974702241497",761 nM
Cl.Fc1cccc(COc2ccc(Nc3ncnc4cc(-c5ccc[nH]5)sc34)cc2Cl)c1 [GW693881A],potency estimated from few doses,"ACOX1; compound concentrations: 100 nM and 1000 nM (sheet 'Samples'), CATDS: 0.17026663208719101",1170 nM
CCCCCNC(=O)[C@@H]1CCCN2C(=O)CC[C@H](NC(=O)[C@H](Cc3ccc(OP(=O)(O)O)cc3)NC(C)=O)C(=O)N12 [RO0324694-000],potency estimated from few doses,ACOX1; [1],1640 nM
COc1ccc(-c2nn3ncccc3c2-c2ccnc(Nc3ccc4c(c3)OCCO4)n2)cc1 [GW827106X],potency estimated from few doses,"ACOX1; compound concentrations: 100 nM and 1000 nM (sheet 'Samples'), CATDS: 4.5987124512604401E-2",1840 nM
same,potency estimated from few doses,GAK; CATDS: 6.3505143893273594E-2,888 nM
Cc1ccc(CC(=O)N2CCc3cc(-c4cn(C)c5ncnc(N)c45)ccc32)cc1 [GSK2634758A],potency estimated from few doses,"ACOX1; compound concentrations: 100 nM and 1000 nM (sheet 'Samples'), CATDS: 0.17317335895949701",1310 nM
COc1cc(N2CCN(C(C)C)CC2)ccc1Nc1nc(Nc2cccc(F)c2C(=O)O)c2cc[nH]c2n1 [GSK1819799A],potency estimated from few doses,GAK; CATDS: 9.1160563566663896E-2,352 nM
Cc1ccc(NC(=O)Nc2ccccc2)cc1-c1ccc(C(=O)Nc2ccncc2)cc1 [GSK1398471A],potency estimated from few doses,"HCK; compound concentrations: 100 nM and 1000 nM (sheet 'Samples'), CATDS: 0.185556916463613",507 nM
same,potency estimated from few doses,"RIPK2; compound concentrations: 100 nM and 1000 nM (sheet 'Samples'), CATDS: 0.252300510926462",310 nM
same,potency estimated from few doses,RIPK3; CATDS: 0.107109560808048,1620 nM
same,potency estimated from few doses,YES1; CATDS: 0.19959075009265401,448 nM
Cn1cc(C2=C(c3ccccc3[N+](=O)[O-])C(=O)NC2=O)c2ccccc21 [RO0317753-000],potency estimated from few doses,"ACOX1; compound concentrations: 100 nM and 1000 nM (sheet 'Samples'), CATDS: 8.6924247533373397E-2",891 nM
COc1ccccc1C(=O)c1cnc(NC2CCN(S(C)(=O)=O)CC2)nc1N [RO4514610-000],potency estimated from few doses,ACOX1; [1],2190 nM
Cl.Oc1ccc2ncnc(Nc3ccc(OCc4ccccc4)cc3)c2c1 [GI262866A],potency estimated from few doses,ACOX1; [1],830 nM
same,potency estimated from few doses,RIPK2; [1],923 nM
Cn1cc(C2=C(c3cn(CCCCCO)c4ccccc34)C(=O)NC2=O)c2ccccc21 [RO0318053-000],potency estimated from few doses,"ACOX1; compound concentrations: 100 nM and 1000 nM (sheet 'Samples'), CATDS: 0.35843240047959801",34.1 nM
COc1ccc(S(=O)(=O)NC2CCN(c3cc(C)nc(Nc4cccc(C#N)c4)n3)CC2)cc1.O=C(O)C(F)(F)F [GSK1653539A],potency estimated from few doses,"ACOX1; compound concentrations: 100 nM and 1000 nM (sheet 'Samples'), CATDS: 0.290276615306997",1770 nM
